Source: the supplement of paper PMC10849652
Targets with a hit are over-represented here; the source holds about 7,900 in all. About 0.6% of all pairs of compound and target were hits.

Tests used:
Test in all cases: log2 fold change, soluble protein after heating vs DMSO (PISA); higher = thermal stabilisation; K562 cells, 10 uM, 30 min; active = over 0.2 and 3.5 SD of the protein, either way, in both replicates (recomputed)
[1] = compound: CC1=NC(=CC=C1)C2=C(N=C(N2)C(C)(C)C)C3=CC4=NC=CN=C4C=C3
Outline: (§1)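 Quantification of soluble protein used TMTpro 16plex LC-MS/MS, with channel sums equalised. Samples were the supernatant after 21,000xg for 90 min of pooled aliquots from K562 cells (2×10^6 cells/mL) treated with 10 μM compound for 30 min, heated for 3 min over 48°C-58°C, and extracted in PBS with 0.5% NP-40 at 4°C. Values, from duplicates, describe thermal stability against control samples on a log2 fold-change scale.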

[2] = compound: CCN(CC)Cc1ccc2cc(COC(=O)Nc3ccc(C(=O)NO)cc3)ccc2c1 [givinostat]
Outline: as §1

[3] = compound: CCN(CCCOc1ccc2c(Nc3cc(CC(=O)Nc4cccc(F)c4)[nH]n3)ncnc2c1)CCOP(=O)(O)O [barasertib]
Outline: as §1

[4] = compound: CC1=C(C=C(C=C1)NC(=O)C2=CC(=CC=C2)C(C)(C)C#N)NC3=CC4=C(C=C3)N=CN(C4=O)C
Outline: as §1

[5] = compound: CCCCN(Cc1ccc(C(=O)NO)cc1)C(=O)Nc1ccccc1 [Nexturastat A]
Outline: as §1

[6] = compound: CCCS(=O)(=O)Nc1ccc(F)c(C(=O)c2c[nH]c3ncc(-c4ccc(Cl)cc4)cc23)c1F [vemurafenib]
Outline: as §1

[7] = compound: CCCc1cc(C)[nH]c(=O)c1CNC(=O)c1cc(-c2ccnc(N3CCN(C)CC3)c2)cc2c1cnn2C(C)C
Outline: as §1

[8] = compound: CC1=CC=C(C=C1)SC2=C3C=C(SC3=CN=C2)C(=O)N
Outline: as §1

[9] = compound: CCCS(=O)(=O)Nc1ccc(F)c(C(=O)c2c[nH]c3ncc(Cl)cc23)c1F
Outline: as §1

[10] = compound: CC1=C(C=C(C=C1)NC(=O)C2=CC(=CC=C2)N(C)C)NC(=O)C3=CC=C(C=C3)O
Outline: as §1

Measured: log2 fold change

PUM1 (UniProt Q14671)
inactive: [1] -0.028 | [2] 0.08

PPP1R12B isoform 6 (UniProt O60237)
inactive: [2] 0.252 | [3] 0.108

PDE6D (UniProt O43924)
Chain of UniProt O43924 (O43924 whole entry, looked up): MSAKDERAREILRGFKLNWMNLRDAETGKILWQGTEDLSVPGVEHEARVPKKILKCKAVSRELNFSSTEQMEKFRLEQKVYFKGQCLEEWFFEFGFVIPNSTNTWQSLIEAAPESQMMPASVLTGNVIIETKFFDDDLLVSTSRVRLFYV
inactive: [4] -0.081 | [1] -0.117 | [5] 0.15 | [6] -0.022 | [7] -0.028 | [2] -0.052 | [3] 0.002

PHC3 isoform 7 (UniProt Q8NDX5)
Chain of UniProt Q8NDX5 (Q8NDX5 whole entry, looked up): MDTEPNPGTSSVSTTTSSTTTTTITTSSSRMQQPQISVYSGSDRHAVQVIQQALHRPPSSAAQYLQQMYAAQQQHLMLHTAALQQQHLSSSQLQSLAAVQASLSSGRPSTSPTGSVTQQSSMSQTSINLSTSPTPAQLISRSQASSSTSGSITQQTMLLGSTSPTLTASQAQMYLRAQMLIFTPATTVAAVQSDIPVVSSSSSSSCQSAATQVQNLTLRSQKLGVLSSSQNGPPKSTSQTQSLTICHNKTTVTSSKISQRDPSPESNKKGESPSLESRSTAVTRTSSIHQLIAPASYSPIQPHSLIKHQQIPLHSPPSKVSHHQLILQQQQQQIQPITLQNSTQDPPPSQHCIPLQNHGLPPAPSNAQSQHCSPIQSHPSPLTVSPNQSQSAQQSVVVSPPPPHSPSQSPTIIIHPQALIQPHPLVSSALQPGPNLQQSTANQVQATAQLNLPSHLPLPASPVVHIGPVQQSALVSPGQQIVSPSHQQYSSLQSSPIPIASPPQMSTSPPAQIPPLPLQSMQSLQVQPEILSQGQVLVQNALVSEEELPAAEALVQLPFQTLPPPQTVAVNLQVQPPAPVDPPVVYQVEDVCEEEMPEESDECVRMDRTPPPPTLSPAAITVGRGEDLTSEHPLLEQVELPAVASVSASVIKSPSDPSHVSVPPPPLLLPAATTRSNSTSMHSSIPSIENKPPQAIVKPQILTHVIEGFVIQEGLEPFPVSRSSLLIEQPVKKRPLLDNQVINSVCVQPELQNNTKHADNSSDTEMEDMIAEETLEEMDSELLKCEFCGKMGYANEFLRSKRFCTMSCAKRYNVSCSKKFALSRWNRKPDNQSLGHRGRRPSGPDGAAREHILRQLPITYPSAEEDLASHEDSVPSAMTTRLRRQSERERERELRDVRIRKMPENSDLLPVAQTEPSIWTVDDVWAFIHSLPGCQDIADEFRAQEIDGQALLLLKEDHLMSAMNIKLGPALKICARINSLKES
inactive: [4] 0.102 | [8] 0.088 | [1] 0.266 | [5] -0.43 | [9] 0.096 | [7] 0.116 | [2] 0.17 | [3] 0

PPP2R5B (UniProt Q15173)
Chain of UniProt Q15173 (Q15173 whole entry, looked up): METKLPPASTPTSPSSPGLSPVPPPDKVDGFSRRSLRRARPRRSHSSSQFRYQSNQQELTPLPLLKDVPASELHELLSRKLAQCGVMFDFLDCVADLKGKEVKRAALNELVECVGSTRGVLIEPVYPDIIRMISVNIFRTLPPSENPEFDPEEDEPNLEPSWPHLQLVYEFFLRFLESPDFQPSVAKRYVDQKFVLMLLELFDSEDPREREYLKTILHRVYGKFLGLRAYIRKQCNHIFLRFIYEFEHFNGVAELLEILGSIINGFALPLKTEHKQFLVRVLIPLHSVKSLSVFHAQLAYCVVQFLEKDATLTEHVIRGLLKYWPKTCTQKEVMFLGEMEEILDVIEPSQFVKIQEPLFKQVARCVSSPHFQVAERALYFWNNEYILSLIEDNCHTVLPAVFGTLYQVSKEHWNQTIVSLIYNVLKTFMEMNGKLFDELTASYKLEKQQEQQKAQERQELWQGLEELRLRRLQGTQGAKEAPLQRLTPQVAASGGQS
inactive: [8] -0.131 | [6] -0.104 | [9] 0.104 | [7] -0.013 | [2] 0.083 | [3] 0.009

PMVK (UniProt Q15126)
inactive: [4] 0.006 | [5] 0.085 | [6] -0.041 | [7] 0.016 | [2] -0.068 | [3] 0.014

PHLDB1 isoform 2 (UniProt Q86UU1)
Chain of UniProt Q86UU1 (Q86UU1 whole entry, looked up): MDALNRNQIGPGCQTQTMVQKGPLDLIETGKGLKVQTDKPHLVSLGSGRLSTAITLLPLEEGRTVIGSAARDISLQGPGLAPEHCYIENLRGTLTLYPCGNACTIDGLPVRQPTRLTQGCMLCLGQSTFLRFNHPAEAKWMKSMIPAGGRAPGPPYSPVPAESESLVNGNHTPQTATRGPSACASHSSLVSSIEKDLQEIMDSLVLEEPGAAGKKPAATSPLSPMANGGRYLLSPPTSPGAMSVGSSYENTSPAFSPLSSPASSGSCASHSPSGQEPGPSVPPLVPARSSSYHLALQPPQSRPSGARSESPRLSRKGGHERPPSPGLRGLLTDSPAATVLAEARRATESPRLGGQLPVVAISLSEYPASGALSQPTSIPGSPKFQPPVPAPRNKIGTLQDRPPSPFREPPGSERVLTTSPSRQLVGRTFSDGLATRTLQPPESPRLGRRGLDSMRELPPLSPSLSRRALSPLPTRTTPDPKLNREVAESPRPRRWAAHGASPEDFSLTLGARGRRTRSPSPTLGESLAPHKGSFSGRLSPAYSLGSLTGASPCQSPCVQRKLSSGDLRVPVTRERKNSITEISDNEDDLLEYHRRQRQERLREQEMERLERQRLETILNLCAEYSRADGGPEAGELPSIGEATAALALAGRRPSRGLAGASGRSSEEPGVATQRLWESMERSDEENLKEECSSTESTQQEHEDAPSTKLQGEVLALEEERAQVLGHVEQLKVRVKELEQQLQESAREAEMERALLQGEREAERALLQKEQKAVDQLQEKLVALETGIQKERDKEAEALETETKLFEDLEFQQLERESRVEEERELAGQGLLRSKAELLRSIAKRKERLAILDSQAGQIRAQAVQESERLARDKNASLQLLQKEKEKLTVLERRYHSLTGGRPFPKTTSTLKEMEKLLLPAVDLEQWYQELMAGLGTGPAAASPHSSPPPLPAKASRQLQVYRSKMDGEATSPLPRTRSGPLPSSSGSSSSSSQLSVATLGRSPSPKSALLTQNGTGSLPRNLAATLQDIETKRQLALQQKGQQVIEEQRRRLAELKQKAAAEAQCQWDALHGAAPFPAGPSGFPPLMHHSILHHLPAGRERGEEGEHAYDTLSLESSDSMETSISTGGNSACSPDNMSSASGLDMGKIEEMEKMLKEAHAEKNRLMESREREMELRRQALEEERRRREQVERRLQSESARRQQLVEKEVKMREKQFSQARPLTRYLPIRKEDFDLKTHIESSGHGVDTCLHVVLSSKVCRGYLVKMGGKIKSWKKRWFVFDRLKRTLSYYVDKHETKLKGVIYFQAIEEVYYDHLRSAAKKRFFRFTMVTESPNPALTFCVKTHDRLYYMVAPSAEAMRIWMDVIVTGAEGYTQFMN
inactive: [10] 0.01 | [8] 0.047 | [1] 0.047 | [5] 0.045 | [6] 0.031 | [9] 0.016 | [7] 0.14 | [2] -0.012 | [3] 0.117

POLR2M (UniProt Q6EEV4)
Chain of UniProt Q6EEV4 (Q6EEV4 whole entry, looked up): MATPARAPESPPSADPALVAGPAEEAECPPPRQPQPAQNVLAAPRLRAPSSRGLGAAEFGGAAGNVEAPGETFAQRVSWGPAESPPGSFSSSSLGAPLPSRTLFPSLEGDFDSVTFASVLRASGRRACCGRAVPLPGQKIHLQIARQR
inactive: [4] 0.091 | [8] -0.062 | [1] 0.046 | [5] -0.403 | [6] 0.017 | [9] -0.066 | [7] -0.073 | [2] -0.105 | [3] -0.055

PIAS4 (UniProt Q8N2W9)
Chain of UniProt Q8N2W9 (Q8N2W9 whole entry, looked up): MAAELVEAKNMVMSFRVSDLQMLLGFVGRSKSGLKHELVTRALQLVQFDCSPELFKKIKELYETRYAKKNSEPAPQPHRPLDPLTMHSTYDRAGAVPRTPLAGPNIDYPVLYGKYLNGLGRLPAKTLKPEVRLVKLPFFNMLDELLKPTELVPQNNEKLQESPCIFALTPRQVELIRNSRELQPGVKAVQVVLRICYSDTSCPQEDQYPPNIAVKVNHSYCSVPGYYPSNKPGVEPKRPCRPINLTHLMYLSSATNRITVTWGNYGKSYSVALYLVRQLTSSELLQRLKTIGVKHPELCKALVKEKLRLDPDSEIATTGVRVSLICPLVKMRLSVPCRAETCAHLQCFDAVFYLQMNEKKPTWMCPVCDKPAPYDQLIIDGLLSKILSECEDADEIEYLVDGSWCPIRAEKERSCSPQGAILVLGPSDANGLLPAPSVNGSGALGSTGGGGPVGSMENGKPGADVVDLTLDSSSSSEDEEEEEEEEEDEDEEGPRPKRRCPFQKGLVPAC
inactive: [10] -0.137 | [8] -0.101 | [1] 0.222 | [5] 0.353 | [9] 0.07 | [7] 1.31

PSMC3 (UniProt E9PLG2)
inactive: [4] -0.381 | [1] -0.217 | [5] 0.04 | [6] -0.157 | [7] -0.08 | [3] 0.02

PTP4A3 (UniProt O75365)
inactive: [6] 0.207 | [3] -0.01

PCNX1 (UniProt Q96RV3)
inactive: [8] -0.373 | [5] 0.106 | [6] 0.025 | [7] -0.035 | [3] 0.026
active: [9] -0.58

PRKCE (UniProt Q02156)
Chain of UniProt Q02156 (Q02156 whole entry, looked up): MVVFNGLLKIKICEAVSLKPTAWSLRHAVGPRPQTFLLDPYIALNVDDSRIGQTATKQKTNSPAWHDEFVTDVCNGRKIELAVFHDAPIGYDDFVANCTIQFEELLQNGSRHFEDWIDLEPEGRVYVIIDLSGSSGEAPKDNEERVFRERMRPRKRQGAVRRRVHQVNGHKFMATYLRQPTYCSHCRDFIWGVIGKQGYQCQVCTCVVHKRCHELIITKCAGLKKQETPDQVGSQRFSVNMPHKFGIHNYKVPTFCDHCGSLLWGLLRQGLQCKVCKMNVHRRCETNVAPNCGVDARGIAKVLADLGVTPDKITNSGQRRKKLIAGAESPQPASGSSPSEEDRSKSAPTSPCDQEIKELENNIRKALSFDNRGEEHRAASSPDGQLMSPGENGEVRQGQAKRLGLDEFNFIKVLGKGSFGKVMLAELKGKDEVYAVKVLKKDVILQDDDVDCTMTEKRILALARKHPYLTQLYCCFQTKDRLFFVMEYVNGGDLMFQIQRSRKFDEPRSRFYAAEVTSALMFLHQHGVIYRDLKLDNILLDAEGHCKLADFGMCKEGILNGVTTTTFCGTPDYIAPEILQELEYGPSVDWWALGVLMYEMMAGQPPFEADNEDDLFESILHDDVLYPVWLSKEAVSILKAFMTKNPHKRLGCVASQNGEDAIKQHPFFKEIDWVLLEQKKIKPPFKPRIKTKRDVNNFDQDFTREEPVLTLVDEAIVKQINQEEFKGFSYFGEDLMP
inactive: [4] 0.041 | [8] -0.012 | [1] 0.048 | [5] -0.242 | [6] 0.077 | [9] 0.085 | [7] -0.02 | [3] 0.013
active: [2] -0.393

POLR2E (UniProt P19388)
inactive: [10] -0.094 | [8] 0 | [1] -0.091 | [5] 0.005 | [6] 0.031 | [9] 0.018 | [7] 0.099 | [2] -0.007 | [3] -0.03

PCBP2 (UniProt F8VZX2)
inactive: [10] -0.14 | [1] 0.005 | [7] -0.098 | [2] 0.009 | [3] -0.173

PUF60 isoform 2 (UniProt Q9UHX1)
Chain of UniProt Q9UHX1 (Q9UHX1 whole entry, looked up): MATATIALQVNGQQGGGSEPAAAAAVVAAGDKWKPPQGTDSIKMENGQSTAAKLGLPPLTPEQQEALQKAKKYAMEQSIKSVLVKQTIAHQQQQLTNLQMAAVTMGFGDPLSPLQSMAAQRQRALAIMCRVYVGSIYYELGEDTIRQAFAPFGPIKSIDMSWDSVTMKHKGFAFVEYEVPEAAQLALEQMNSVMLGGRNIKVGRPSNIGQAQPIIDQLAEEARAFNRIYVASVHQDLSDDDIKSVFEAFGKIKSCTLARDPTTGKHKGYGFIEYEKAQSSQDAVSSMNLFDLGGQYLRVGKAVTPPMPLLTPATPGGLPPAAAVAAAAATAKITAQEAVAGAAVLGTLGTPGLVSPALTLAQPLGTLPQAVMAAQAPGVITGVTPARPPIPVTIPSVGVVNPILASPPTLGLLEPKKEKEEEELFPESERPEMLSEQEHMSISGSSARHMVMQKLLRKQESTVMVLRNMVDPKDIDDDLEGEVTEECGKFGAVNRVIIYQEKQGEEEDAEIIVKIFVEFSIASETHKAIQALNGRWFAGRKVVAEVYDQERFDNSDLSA
inactive: [10] 0.04 | [8] 0.199 | [6] 0.135 | [9] 0.35 | [7] 0.123 | [3] 0.095

PIGH (UniProt Q14442)
inactive: [10] 0.001 | [8] 0.027 | [1] 0 | [5] 0.141 | [6] 0 | [9] -0.025 | [7] -0.069 | [2] -0.011 | [3] -0.219
